The panel holds about 83,000 compounds, 20% with a hit somewhere; the sample as a whole holds those more often.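 Note: values are percent growth. 100 is the growth of untreated cells, values between 100 and 0 indicate rising inhibition; between -100 and 0 indicates cell death.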 Values without a mark were called inactive. Calls of active or inactive are those of the source.
Each compound was assayed on A549/ATCC NSCLC (assay: NCI-60 one-dose screen, 48 h (100 = growth as untreated, 0 = no growth, -100 = all killed)). Conditions: 10 µM.
Method: Growth inhibition of the A549/ATCC human Non-Small Cell Lung tumor cell line is measured as a screen for anti-cancer activity. Cells are grown in 96 well plates and exposed to the test compound for 48 hours. Compounds are tested at a single concentration, which is 10^-5 M for most compounds. The reported endpoint is percent growth (GI% or GIPRCNT), where numbers from 0 - 100% represent growth inhibition, and numbers from -100% - 0 represent cell death. For example, a value of 40 represents 60% growth inhibition. A value of 0 means no net growth occurred over the course of the experiment. A value of -40 indicates 40% of cells at the beginning of the experiment died by the end of the experiment. A value of -100 means all cells are dead at the end of the experiment.
NCI-60 Human Tumor Cell Lines Screen was performed using the standard one-dose NCI protocol, which is described in more detail at https://dtp.cancer.gov/discovery_development/nci-60/default.htm.
Compounds with GIPRCNT values below 10 were considered active. Activity score was based on GIPRCNT using the following formula: […]
Score is 0 for GIPRCNT values of 100 or above, 50 for GIPRCNT values of 0, and 100 for GIPRCNT values of -100.

**Q.** Which growth does the source give for `COc1cc(C2CC(c3ccc(Nc4ccnc5cc(Cl)ccc45)cc3)=NN2c2ccc(Cl)cc2)cc(OC)c1OC` (stereo not given) here?
**A.** The growth was 44.6%.

**Q.** For `Cn1c([N+](=O)[O-])cnc1/C=C1\Oc2cc(Cl)ccc2C1=O`, which growth is on record?
**A.** Its growth is 3.98% (active).

**Q.** For `C#Cc1ccc(-n2c(/C=C/c3ccc(C(F)(F)F)cc3)nc3ncccc3c2=O)cc1`, which growth is on record?
**A.** Its growth is 23.6%.

**Q.** With `Cc1[nH]nc2c1C(c1cnn(C)c1)C(C#N)=C(N)O2` (stereo not given) as the compound, how does the growth read?
**A.** The growth was 96.1%.

**Q.** How did the growth turn out when `N#CCCN1C/C(=C/c2ccc(Cl)cc2)C(=O)/C(=C/c2ccc(Cl)cc2)C1` was run?
**A.** The growth was -35.9% (active).

**Q.** `COc1ccc(-c2nc(-c3nc4ccc(OC)cc4[nH]3)cc3c2[nH]c2ccccc23)cc1` was tested. Which growth did it give?
**A.** Its growth is 12.9%.

**Q.** `C=C1c2c(C)nn(-c3ccc(OC)cc3)c2N(C)C23C[C@@H]1C1(C)c4c(C)nn(-c5ccc(OC)cc5)c4N(C)C(C)(C[C@H]12)C3` (stereo not given in full) was tested. Which growth did it give?
**A.** The growth was 15.4%.

**Q.** Which growth does the source give for `Nc1ccccc1NC(=O)CCCCC(=O)Nc1ccc2c(c1)/C(=C/c1ccc[nH]1)C(=O)N2` here?
**A.** The growth was 92.9%.

**Q.** Which growth does the source give for `COc1ccc(CN2CCC(N3CCCC3=O)c3cc(Cl)ccc32)cc1` (stereo not given) here?
**A.** Its growth is 104%.

**Q.** For `O=C1/C(=C\c2ccccc2)CN(C(=O)c2ccccc2F)C/C1=C\c1ccccc1`, which growth is on record?
**A.** Its growth is 53.3%.

**Q.** With `CNc1ncc(-c2ccc(C(F)(F)F)cc2)c(NC2CCCCCC2)n1` as the compound, how does the growth read?
**A.** The growth was 69.1%.

**Q.** With `COc1cc(C(=O)/C=C/c2cc(-c3cc(OC)c(OC)c(OC)c3)n[nH]2)cc(OC)c1OC` as the compound, how does the growth read?
**A.** Its growth is 53.6%.

**Q.** With `FC(F)(F)c1ccc(-c2cnc(-n3cc(COCCN4CCCCC4)nn3)nc2NC2CCCCCC2)cc1` as the compound, how does the growth read?
**A.** Its growth is 10.6%.

**Q.** With `Oc1[nH]c2cc(Cl)ccc2c1/C=c1/ccc2c(c1)N=C(c1cc(F)cc(F)c1)N=2` as the compound, how does the growth read?
**A.** Its growth is 37.9%.

**Q.** For `O=C1/C(=C\c2ccc(Cl)cc2)CN(C(=O)c2ccccc2)C/C1=C\c1ccc(Cl)cc1`, which growth is on record?
**A.** The growth was 22.2%.

**Q.** With `O=C(Nc1ccncc1)C(=O)c1cn(S(=O)(=O)c2cccc(Cl)c2)c2ccccc12` as the compound, how does the growth read?
**A.** The growth was 75.5%.

**Q.** `COc1ccc2c(c1)sc1nc(-c3ccccc3)c(-c3ccsc3)n12` was tested. Which growth did it give?
**A.** Its growth is 31.1%.

**Q.** With `O=C1CC[C@@H]2CCCC[C@@H]2C1` as the compound, how does the growth read?
**A.** Its growth is 107%.

**Q.** How did the growth turn out when `CCn1cc(C(=O)O)c(=O)c2cnc(N3CCCC3)nc21` was run?
**A.** Its growth is 96.1%.

**Q.** Which growth does the source give for `CCN(CC)CCOc1nc2ccccc2c2c1-c1ccc(OC)cc1C2=O` here?
**A.** Its growth is -28.5% (active).

**Q.** How did the growth turn out when `CCN(CC)CCSCCN(CC)CC` was run?
**A.** The growth was 103%.

**Q.** How did the growth turn out when `O=C(Nc1cccc(-n2cc(-c3ccncc3)c(-c3cc(O)cc(Cl)c3)n2)c1)Nc1ccc(Cl)c(C(F)(F)F)c1` was run?
**A.** The growth was 8.81% (active).

**Q.** With `N#Cc1ncc(-c2cc(F)c(F)c(F)c2)c(NC2CCCCCC2)n1` as the compound, how does the growth read?
**A.** The growth was 95.8%.

**Q.** `Cc1ccc(NC(=O)CSc2nc3ccccc3c(=O)n2CCc2ccccc2)c(C(=O)O)c1` was tested. Which growth did it give?
**A.** The growth was 98%.

**Q.** For `COc1ccccc1/C=C/C(=O)c1ccccc1`, which growth is on record?
**A.** Its growth is 67%.

**Q.** With `CCCCOC(=O)Oc1ccc(C(=O)Oc2ccc(OCC)cc2)cc1` as the compound, how does the growth read?
**A.** Its growth is 85.6%.

**Q.** `COc1cc(Cl)cc(-c2nn(-c3cccc(NC(=O)c4ccc(Cl)c(Cl)c4)c3)cc2-c2ccncc2)c1` was tested. Which growth did it give?
**A.** The growth was 59.7%.

**Q.** Which growth does the source give for `O=S(=O)(Nc1ccccn1)c1ccc(N=Nc2ccc(O)c3ncccc23)cc1` here?
**A.** The growth was -6.8% (active).

**Q.** How did the growth turn out when `Oc1[nH]c2ccc(Cl)cc2c1/C=c1/ccc2c(c1)N=C(c1cc(F)cc(F)c1)N=2` was run?
**A.** The growth was 57.4%.

**Q.** With `COc1cc2c(cc1OC)N(CCO)C1=C(C(=O)OC1)C2c1ccc(Cl)c(Cl)c1` (stereo not given) as the compound, how does the growth read?
**A.** The growth was 98.6%.

**Q.** Which growth does the source give for `O=S(=O)(NCCCNc1nccc(-c2c(-c3ccc(F)cc3)nc3sccn23)n1)c1ccc(F)cc1` here?
**A.** The growth was 25.9%.

**Q.** `CCN(CC)CCC(CNc1c(C)cnc2cc(Cl)ccc12)c1ccc(Cl)c(Cl)c1` (stereo not given) was tested. Which growth did it give?
**A.** Its growth is 64.1%.

**Q.** Which growth does the source give for `COC(=O)C(C(C[N+](=O)[O-])c1ccccc1)=P(c1ccccc1)(c1ccccc1)c1ccccc1` (stereo not given) here?
**A.** Its growth is 101%.

**Q.** How did the growth turn out when `O=C1NC(=O)c2ncccc21` was run?
**A.** Its growth is 98.8%.

**Q.** Which growth does the source give for `Nc1c(C(=O)Nc2cccc(Br)c2)sc2nc3c(cc12)C(O)CCC3` (stereo not given) here?
**A.** Its growth is 30.1%.

**Q.** `CC(=O)N1C/C(=C/c2ccc(Cl)cc2)C(=O)/C(=C/c2ccc(Cl)cc2)C1` was tested. Which growth did it give?
**A.** Its growth is -24.6% (active).

**Q.** `O=C(c1ccc(Cl)cc1Cl)N1CCOCC1` was tested. Which growth did it give?
**A.** Its growth is 98.4%.

**Q.** For `COc1ccc(-c2nn(-c3cccc(NC(=O)Nc4cc(C(F)(F)F)cc(C(F)(F)F)c4)c3)cc2-c2ccncc2)cc1Cl`, which growth is on record?
**A.** The growth was 0.691% (active).

**Q.** For `O=C1/C(=C/c2ccc(Cl)cc2)SC(=Nc2ccc(Cl)cc2)N1Cc1nc2ccccc2[nH]1`, which growth is on record?
**A.** Its growth is 70.8%.

**Q.** How did the growth turn out when `N#CCCN1C/C(=C/c2ccc(Br)cc2)C(=O)/C(=C/c2ccc(Br)cc2)C1` was run?
**A.** The growth was -37.6% (active).
